SMILES strings stand for the structures. Values without a mark were called inactive.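 How the source made its calls: active = growth AUC significantly below the DMSO wells by Dunnett test; inactive = the rest.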

The test system of the first assay is Community 8. The experiment in a line: relative growth (AUC of 72 h growth curve relative to DMSO control, dAUC) (ratio); higher = more growth (less inhibition), active = hit call of the paper. To be noted: 20 µM. The gist of the method:
(§1)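 Cultures grown to carrying capacity in Luria–Bertani medium, drawn from Icelandic stream sediment and Silwood Park soil isolates and whole sediment communities, were diluted 1:100 into 96-well plates with each chemical at 20 µM (1% DMSO) and read at A600 hourly for 72 h. The spline-integrated area under the growth curve, divided by the mean of the DMSO controls, is reported as relative growth (dAUC). Values are means of three biological replicates.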
For the molecule `CNC(=O)CSP(=S)(OC)OC`, the relative growth was 0.999.
The same measure, in the same setting: the same measure for `N#CCNC(=O)c1cnccc1C(F)(F)F`: 0.986; for `COP(=O)(OC)OC=C(Cl)Cl`: 0.997.
Take `CCc1cc(C)cc(CC)c1-c1c(OC(=O)C(C)(C)C)n2n(c1=O)CCOCC2`: the relative growth was 0.968.
For `CCOc1ccc(C(C)(C)COCc2cccc(Oc3ccccc3)c2)cc1`, the relative growth is 1.06.
As to `COc1ncc(F)c2nc(S(=O)(=O)Nc3c(F)cccc3F)nn12`, the relative growth was 1.04.
On to `O=[N+]([O-])c1cc(C(F)(F)F)c(Cl)c([N+](=O)[O-])c1Nc1ncc(C(F)(F)F)cc1Cl`, for which the relative growth is 0.921.
On the same count and under the same terms, the same measure for `COP(=S)(OC)Oc1ccc(SC)c(C)c1`: 1; for `CCCCCCCCCCCCNC(=N)N`: 0.788.
For `CC(C)NC(=O)N1CC(=O)N(c2cc(Cl)cc(Cl)c2)C1=O`, the relative growth is 0.959.
On the same count and under the same terms, with `CCCCOC(=O)[C@H](C)Oc1ccc(Oc2ccc(C#N)cc2F)cc1` the figure was 0.995; with `CCc1cccc(C)c1N(C(=O)CCl)[C@@H](C)COC`, 1.05.
The same measure, in the same setting: the same measure for `CC(C1CC1)C(O)(Cn1cncn1)c1ccc(Cl)cc1` (centres undefined): 1.04.
The same measure, in the same setting: the same measure for `CC(COc1ccc(Oc2ccccc2)cc1)Oc1ccccn1` (centres undefined): 1.06; for `CCNc1nc(Cl)nc(NC(C)C)n1`: 1.01.
Consider `N#C/N=C1\SCCN1Cc1ccc(Cl)nc1`, for which the relative growth was 1.07.
With `CCCC1COC(Cn2cncn2)(c2ccc(Cl)cc2Cl)O1` (centres undefined), the relative growth is 1.
On the same count and under the same terms, with `COc1cc(C)c(C(=O)c2c(OC)ccc(Br)c2C)c(OC)c1OC` the figure was 1.08.
Still for that read-out and setting: the same measure for `C/C(=N\C#N)N(C)Cc1ccc(Cl)nc1`: 1.05; for `CCCCN(CCCC)SN(C)C(=O)Oc1cccc2c1OC(C)(C)C2`: 1.01; for `N#Cc1c(Cl)c(Cl)c(Cl)c(C#N)c1Cl`: 1.02.
For the molecule `Cc1nc(N(C)C)nc(OC(=O)N(C)C)c1C`, the relative growth was 0.951.
Regarding `CC(C)CC(C)c1sccc1NC(=O)c1cn(C)nc1C(F)(F)F` (centres undefined), the relative growth is 1.01.
As for `Fc1ccc(Oc2ccnc3cc(Cl)cc(Cl)c23)cc1`, the relative growth was 1.01.
As to `CC1(C)C(C=C(Cl)Cl)C1C(=O)OCc1cccc(Oc2ccccc2)c1` (centres undefined), the relative growth was 0.975.
On the same count and under the same terms, the same measure for `Oc1ccccc1-c1ccccc1`: 0.988; for `CCC(C)c1ccccc1OC(=O)NC` (centres undefined): 1.05; for `CN/C(=N\[N+](=O)[O-])NCc1cnc(Cl)s1`: 1.
On the same count and under the same terms, with `O=C(O)c1nc(Cl)ccc1Cl` the figure was 0.994; with `CC1(C)[C@H](/C=C(\Cl)C(F)(F)F)[C@@H]1C(=O)OC(C#N)c1cccc(Oc2ccccc2)c1` (some centres undefined), 1.09; with `O=C(NC(=O)c1c(F)cccc1F)Nc1ccc(OC(F)(F)C(F)OC(F)(F)F)c(Cl)c1` (centres undefined), 0.997.
Regarding `O=C1C=C(N(Cc2ccc(Cl)nc2)CC(F)F)CO1`, the relative growth is 0.997.
The same measure, in the same setting: with `O=C(O)COc1ccc(Cl)cc1Cl` the figure was 0.972.
As for `COc1ccc(C(=CC(=O)N2CCOCC2)c2ccc(Cl)cc2)cc1OC` (mixture of isomers), the relative growth is 0.986.
On the same count and under the same terms, with `CCN(CC)c1nc(C)cc(OP(=S)(OC)OC)n1` the figure was 1.04; with `Oc1ccc(Cl)cc1Cc1cc(Cl)ccc1O`, 0.654 (active); with `N#CC(CCc1ccc(Cl)cc1)(Cn1cncn1)c1ccccc1` (centres undefined), 0.951.

The next assay concerns Community 9. The assay is described as above. The settings on record: 20 µM. The gist of the method: as §1
On to `CNC(=O)CSP(=S)(OC)OC`, for which the relative growth was 0.921.
Regarding `N#CCNC(=O)c1cnccc1C(F)(F)F`, the relative growth is 0.902.
Same read-out and setting: the same measure for `COP(=O)(OC)OC=C(Cl)Cl`: 0.964.
The same measure, in the same setting: with `CCc1cc(C)cc(CC)c1-c1c(OC(=O)C(C)(C)C)n2n(c1=O)CCOCC2` the figure was 0.884.
Still for that read-out and setting: with `CCOc1ccc(C(C)(C)COCc2cccc(Oc3ccccc3)c2)cc1` the figure was 0.965; with `COc1ncc(F)c2nc(S(=O)(=O)Nc3c(F)cccc3F)nn12`, 1.11; with `O=[N+]([O-])c1cc(C(F)(F)F)c(Cl)c([N+](=O)[O-])c1Nc1ncc(C(F)(F)F)cc1Cl`, 0.34 (active).
For the molecule `COP(=S)(OC)Oc1ccc(SC)c(C)c1`, the relative growth is 1.02.
On the same count and under the same terms, with `CCCCCCCCCCCCNC(=N)N` the figure was 0.294 (active).
Regarding `CC(C)NC(=O)N1CC(=O)N(c2cc(Cl)cc(Cl)c2)C1=O`, the relative growth is 0.94.
Same read-out and setting: the same measure for `CCCCOC(=O)[C@H](C)Oc1ccc(Oc2ccc(C#N)cc2F)cc1`: 1.06; for `CCc1cccc(C)c1N(C(=O)CCl)[C@@H](C)COC`: 0.948.
The same measure, in the same setting: the same measure for `CC(C1CC1)C(O)(Cn1cncn1)c1ccc(Cl)cc1` (centres undefined): 0.989; for `CC(COc1ccc(Oc2ccccc2)cc1)Oc1ccccn1` (centres undefined): 1.04.
Same read-out and setting: with `CCNc1nc(Cl)nc(NC(C)C)n1` the figure was 1.
For the molecule `N#C/N=C1\SCCN1Cc1ccc(Cl)nc1`, the relative growth is 1.09.
With `CCCC1COC(Cn2cncn2)(c2ccc(Cl)cc2Cl)O1` (centres undefined), the relative growth was 0.862.
For `COc1cc(C)c(C(=O)c2c(OC)ccc(Br)c2C)c(OC)c1OC`, the relative growth was 1.12.
Same read-out and setting: the same measure for `C/C(=N\C#N)N(C)Cc1ccc(Cl)nc1`: 0.986; for `CCCCN(CCCC)SN(C)C(=O)Oc1cccc2c1OC(C)(C)C2`: 0.884.
As for `N#Cc1c(Cl)c(Cl)c(Cl)c(C#N)c1Cl`, the relative growth was 0.784.
Same read-out and setting: with `Cc1nc(N(C)C)nc(OC(=O)N(C)C)c1C` the figure was 0.938; with `CC(C)CC(C)c1sccc1NC(=O)c1cn(C)nc1C(F)(F)F` (centres undefined), 0.916; with `Fc1ccc(Oc2ccnc3cc(Cl)cc(Cl)c23)cc1`, 1.03.
Turning to `CC1(C)C(C=C(Cl)Cl)C1C(=O)OCc1cccc(Oc2ccccc2)c1` (centres undefined), the relative growth was 0.932.
Still for that read-out and setting: with `Oc1ccccc1-c1ccccc1` the figure was 0.974; with `CCC(C)c1ccccc1OC(=O)NC` (centres undefined), 1.07; with `CN/C(=N\[N+](=O)[O-])NCc1cnc(Cl)s1`, 0.871.
The same measure, in the same setting: with `O=C(O)c1nc(Cl)ccc1Cl` the figure was 0.937.
On the same count and under the same terms, the same measure for `CC1(C)[C@H](/C=C(\Cl)C(F)(F)F)[C@@H]1C(=O)OC(C#N)c1cccc(Oc2ccccc2)c1` (some centres undefined): 0.956; for `O=C(NC(=O)c1c(F)cccc1F)Nc1ccc(OC(F)(F)C(F)OC(F)(F)F)c(Cl)c1` (centres undefined): 0.925; for `O=C1C=C(N(Cc2ccc(Cl)nc2)CC(F)F)CO1`: 0.992.
As for `O=C(O)COc1ccc(Cl)cc1Cl`, the relative growth is 1.03.
The same measure, in the same setting: the same measure for `COc1ccc(C(=CC(=O)N2CCOCC2)c2ccc(Cl)cc2)cc1OC` (mixture of isomers): 1.03; for `CCN(CC)c1nc(C)cc(OP(=S)(OC)OC)n1`: 1.04; for `Oc1ccc(Cl)cc1Cc1cc(Cl)ccc1O`: 0.327 (active).
The same measure, in the same setting: with `N#CC(CCc1ccc(Cl)cc1)(Cn1cncn1)c1ccccc1` (centres undefined) the figure was 0.939.

These data come from the supplement of paper PMC12067926.
